Assay outcomes (PubChem BioAssay)
Compounds with a hit are over-represented: about 3.1% of the library has one in this group of screens.
TRb-SRC2 inh – qHTS for Inhibitors of the Interaction of Thyroid Hormone Receptor and Steroid Receptor Coregulator 2; Thyroid hormone receptor beta (Homo sapiens), P10828; TRbeta-SRC2 peptide binding, fluorescence polarization; receptor liganded with 1 µM T3; 280,000 tested, 0.065% active; Potency, µM (titrated, usually from 106 µM), hits mostly inhibitors; note: nearly all actives have a fitted effect of over 50% in size
Target sequence (P10828 whole entry, looked up): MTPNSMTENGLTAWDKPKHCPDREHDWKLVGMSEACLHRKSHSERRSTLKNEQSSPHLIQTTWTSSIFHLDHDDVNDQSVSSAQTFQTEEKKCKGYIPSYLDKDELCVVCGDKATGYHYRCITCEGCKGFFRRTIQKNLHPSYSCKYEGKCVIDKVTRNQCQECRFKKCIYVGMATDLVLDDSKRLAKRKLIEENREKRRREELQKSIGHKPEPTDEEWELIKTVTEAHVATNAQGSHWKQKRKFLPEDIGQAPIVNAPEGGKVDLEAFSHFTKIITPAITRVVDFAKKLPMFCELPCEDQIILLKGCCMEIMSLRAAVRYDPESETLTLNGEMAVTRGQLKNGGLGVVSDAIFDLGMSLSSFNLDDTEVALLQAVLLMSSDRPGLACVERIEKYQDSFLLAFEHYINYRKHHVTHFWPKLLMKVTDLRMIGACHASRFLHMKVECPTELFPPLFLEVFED
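A fluorescence polarization screen tested compounds at multiple concentrations against complex formation between 0.6 uM TRb ligand-binding domain and 20 nM Texas Red SRC2 peptide, with 1 uM T3 present; readout after 5 hr.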
Tau fibril FP – qHTS for Inhibitors of Tau Fibril Formation, Fluorescence Polarization. 280,000 tested, 0.39% active. Potency, µM (titrated, usually from 57.7 µM), most hits filed as inhibitors. AID 1468, 2008. Microtubule-associated protein tau (Homo sapiens), P10636. K18 P301L tau heparin fibrillization, Alexa594 FP, 6 h; note: nearly all actives have a fitted effect of over 55% in size
Target sequence (P10636 561-689 P618L limits assumed): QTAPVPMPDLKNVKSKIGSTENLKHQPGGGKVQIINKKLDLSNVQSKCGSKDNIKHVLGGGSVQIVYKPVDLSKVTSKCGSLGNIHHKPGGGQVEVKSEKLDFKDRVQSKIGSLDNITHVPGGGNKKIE
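Heparin (20 uM) drove fibril formation of recombinant tau K18 P301L, 15 uM unlabeled with 0.24 uM Alexa 594 label, for 6 hr at 37 C in 100 mM sodium acetate pH 7. Fluorescence polarization (555/632 nm) read 1 hr after 30 uM ThT.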
Tau ThT inhib – qHTS for Inhibitors of Tau Fibril Formation, Thioflavin T Binding; Potency, µM (highest dose often 57.4 µM), most hits filed as inhibitors; Microtubule-associated protein tau (Homo sapiens), P10636; 270,000 tested, 2.1% active; AID 1460, 2008; recombinant tau K18 P301L, heparin-induced fibrillization, ThT fluorescence; note: nearly all actives have a fitted effect of over 55% in size
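Recombinant human tau K18 fragment […] carrying P301L, 15 uM unlabeled plus 0.24 uM Alexa 594-labeled, was fibrillized with 20 uM heparin in 100 mM sodium acetate pH 7 for 6 hr at 37 C; 30 uM ThT fluorescence read after 1 hr.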
Tau fluor cs – Counterscreen qHTS for Inhibitors of Tau Fibril Formation, Fluorescence Polarization; Potency, µM (top dose mostly 57.7 µM); tau K18 P301L (four-repeat tau fragment) Alexa594 fluorescence, heparin fibrillization; AID 1463, 2008; 280,000 tested, 0.93% active; note: nearly all actives have a fitted effect of over 55% in size
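Human K18 P301L tau (15 uM unlabeled plus 0.24 uM Alexa 594-labeled, final) in 100 mM sodium acetate pH 7 was mixed with compound and 20 uM heparin and incubated 6 hr at 37 C.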
TR SRC2 fluor cs – Total Fluorescence Counterscreen for Inhibitors of the Interaction of Thyroid Hormone Receptor and Steroid Receptor Coregulator 2. 280,000 tested, 0.29% active. TRb/SRC2 Texas Red total fluorescence interference. Potency, µM (series often up to 106 µM); active = well fitted curve in either direction with a large enough effect; inconclusive = small, poorly fitted or top-dose-only effect
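Flags fluorescent or light-absorbing compounds by total fluorescence, S + 2P, at 555 nm excitation and 632 nm emission. Mixture: 20 nM Texas Red SRC2 peptide, 0.6 uM human TRb LBD, 1 uM T3, 5% DMSO; compound exposure 5 h at ambient temperature.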
Numbers stand for hits; 0 = inactive; ? = inconclusive; - = no result given; [ ] = another dose, or the depositor's remark. Unless noted, calls come from the whole dose curve; as a rule, active = well fitted curve in the direction sought with a large enough effect; inconclusive = small, poorly fitted or top-dose-only effect, or another doubt; inactive = no such curve, though single readings can be large; an effect the other way counts as inactive or inconclusive.

SMILES	TRb-SRC2 inh	Tau fibril FP	Tau ThT inhib	Tau fluor cs	TR SRC2 fluor cs
COc1cccc(NC(=O)Cn2cc(S(=O)(=O)Cc3ccccc3F)c3ccccc32)c1	0	?	0	?	0
CC1=NN(c2ccccc2)C(=O)/C1=C/c1cn(C)c2ccccc12	0	0	2.8µM	?	0
CCOC(=O)c1cc(C)n(CC2CCC(C(=O)Nc3ccccc3OC)CC2)c1C (stereo unspecified)	0	0	0	0	0
COc1cccc(C=Nc2cc(C)cc(C)c2)c1O	0	0	?	0	0
COC(=O)c1ccc(Nc2nc(-c3ccccc3Cl)nc3ccccc23)cc1	0	13µM	0	?	0
Cc1ccc2c(=O)cc(CSc3ncn[nH]3)[nH]c2c1C	0	0	0	0	0
CC(C)(C)c1ccc(/C=N/N2CCN(c3ccccn3)CC2)cc1	0	0	?	0	0
CCN(Cc1cccc(S(=O)(=O)O)c1)c1ccc(C(=C2C=CC(=[N+](CC)Cc3cccc(S(=O)(=O)O)c3)C=C2)c2ccccc2S(=O)(=O)[O-])cc1	0	-	-	-	0
CCN(CC)c1ccc(NC(=O)c2sc3ccccc3c2Cl)cc1	0	0	0.89µM	?	0
COc1ccc(NC(=O)CN(C)S(=O)(=O)c2ccc3[nH]c4c(c3c2)CCCC4)cc1OC	0	0	0	?	0
CC(=O)N1c2ccc(S(=O)(=O)Nc3ccc(C)c(Cl)c3)cc2CC1C (stereo unspecified)	0	0	0	0	16µM[quencher]
COc1ccc(-c2cn3c(n2)sc2cc(C(=O)NCCc4ccc(OC)cc4OC)ccc23)cc1	0	0	0	0	0
COc1ccc(/C=C\c2onc(C)c2S(=O)(=O)N2CCC(C(=O)Nc3ccccc3OC)CC2)cc1	0	0	0	?	0
CCn1c2ccccc2c2nnc(N3CCN(c4ccc(F)cc4)CC3)nc21	0	0	0	0	0
Nc1nc(Nc2ccccc2)nc(NCc2ccco2)c1[N+](=O)[O-]	0	?	?	12.6µM[quencher]	0
O=C(Nc1cccc(-c2csc(Nc3cccc(C(F)(F)F)c3)n2)c1)c1ccccc1	0	0	?	8.9µM[quencher]	0
O=C(CSc1ccc(-c2ccccn2)nn1)c1ccc([N+](=O)[O-])cc1	0	0	16µM	0	0
COc1ccccc1Nc1cc(C(=O)NCCCN(C)c2ccccc2)c2ccccc2n1	0	0	0	?	0
COc1ccccc1NS(=O)(=O)c1cc(NC(=O)C(C)C)ccc1N1CCCCC1	0	0	0	0	0
COc1ccc2[nH]c(C)c(CCNC(=S)Nc3cccc(C)c3)c2c1	0	0	?	15.8µM[quencher]	0
COc1ccccc1NC1=C(NC(C)=O)C(=O)c2ccccc2C1=O	0	?	20µM	0	0
CC[C@@H]1C(c2cccc(Cl)c2)=NN(c2ccccc2)[C@H]1C(=O)N1CCOC1=O	0	0	?	?	0
COc1cccc(C(=O)C(C#N)=C(SC)SC)c1	0	?	25µM	0	0
OC(CN1CCNCC1)Cn1c2ccc(Br)cc2c2cc(Br)ccc21 (stereo unspecified)	0	?	0	?	0
Cc1ccc(NC(=O)CCn2nc(-c3ccccc3)c3ccccc3c2=O)c(C)c1	0	0	0	0	?
SMILES	TRb-SRC2 inh	Tau fibril FP	Tau ThT inhib	Tau fluor cs	TR SRC2 fluor cs
CCCCCn1c(=O)[nH]c2cc(C(=O)N3CCN(c4cccc(C(F)(F)F)c4)CC3)ccc2c1=O	0	0	0	0	0
CCCCOc1ccccc1NC(=O)Cn1c(-c2cncs2)nc2ccccc21	0	0	?	0	?
COc1ccc(Cl)cc1NC(=O)CSc1ccc2nnc(CCNS(=O)(=O)c3ccccc3)n2n1	0	0	0	0	0
O=C(NN=c1c(=O)c2ccccc2c1=O)c1ccccc1	?	?	5.62µM	0	0
COc1cccc(-c2ccc3c(N)c(C(=O)c4ccc(Cl)cc4)sc3n2)c1	0	?	4.5µM	2.8µM[quencher]	0
CC1=C(C#N)c2nc(N)c(C#N)c(C)c2/C1=C\c1ccc(C)cc1	0	?	17.8µM	?	0
O=C1CC(c2nc3ccccc3n2Cc2c(F)cccc2Cl)CN1c1cccc(C(F)(F)F)c1 (stereo unspecified)	0	0	0	0	0
Cc1cc(Nc2cccc(Cl)c2)nc2ccc(NC(=O)c3cccnc3)cc12	0	0	?	7.94µM[quencher]	0
Brc1ccc(/C=N/Nc2nncc(-c3ccccc3)n2)o1	0	0	?	0	0
CC(=O)Nc1ccc(Nc2nc(-c3ccccc3)nc3ccccc23)cc1	0	0	?	14µM[quencher]	0
COc1ccc(CNC(=O)c2sc3nc4c(c(C(F)(F)F)c3c2N)CCC4)cc1OC	0	0	0	0	0
COc1cccc(C(=O)CC2c3c(c(Br)c4c(c3OC)OCO4)CCN2C)c1 (stereo unspecified)	0	0	0	0	0
Cc1ccc(NC(=O)Cn2sc3nc(C)cc(C)c3c2=O)c(Cl)c1	0	?	28.2µM	0	0
O=C(Nc1ccc(Cl)c(S(=O)(=O)Nc2ccccc2Cl)c1)c1cccs1	0	?	0	25µM[quencher]	0
Cc1ccc(C(=O)NC2=NC(c3ccc(C)cc3)CC(=O)N2)cc1 (stereo unspecified)	0	0	0	0	251µM[quencher]
COc1cc(C2c3c(oc4ccccc4c3=O)C(=O)N2c2ccccn2)cc(OC)c1OC (stereo unspecified)	0	0	0	0	0.04µM[quencher]
CCCN(C(=O)c1cc(S(=O)(=O)N2CCc3ccccc32)cn1C)c1ccc(OCC)cc1	0	0	0	0	?
CCOC(=O)C1(C)C=C(Nc2cccc(OC)c2)C(=O)N1c1ccccc1 (stereo unspecified)	0	0	?	0	0
CCOC(=O)c1ccc(Nc2c(OCC)c(=O)c2=O)cc1	0	0	-	17.8µM[quencher]	0
O=C(NN1C(=O)/C(=C/c2cccs2)SC1=S)c1ccncc1	0	0	?	0	0
COc1ccc(-c2ccc3c(N)c(C(=O)Nc4ccc(C)cc4C)sc3n2)cc1OC	0	0	?	8.9µM[quencher]	0
CCCN(CCC)C(=O)c1cc([N+](=O)[O-])cc2c1-c1ccc([N+](=O)[O-])cc1C2=C(C#N)C#N	0	?	32µM	?	0
CCOCC(=O)Nc1ccc(-c2cn3c(C)csc3n2)cc1	0	0	?	0	0
COc1ccccc1NC(=O)C(=O)NCC(c1ccc2c(c1)OCO2)N1CCN(C)CC1 (stereo unspecified)	0	0	0	0	0
O=c1oc2ccccc2cc1-c1nc2ccccc2o1	0	0	?	0	0
